Each structure is given as a SMILES string. Hit rate of the full screen: of about 320,000 compounds, about 22,000 (6.9%) were called active. Another 27% or so got no clear call; they are omitted. The list comes from a sample in which actives are over-represented; it also holds similar structures and randomly drawn compounds. Values without a mark were called inactive. Calls come from the whole dose curve; as a rule, active = well fitted inhibition curve with a large enough effect; inconclusive = small, poorly fitted or top-dose-only effect, or another doubt; inactive = no such curve, though single readings can be large or run the other way.
% is set by controls: 0 for no effect and ±100 for the full control effect; potency is the fitted concentration of half-maximal effect.

The experiment is described as follows: Primary qHTS for delayed death inhibitors of the malarial parasite plastid, 96 hour incubation. Particulars: P. falciparum luciferase reporter growth; series mostly up to 28.7 µM; activity change, negative = inhibition: at the top concentration. The gist of the method: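 Infected RBCs, 2% Hct / 0.05% parasitemia final; luciferase-reporter P. falciparum; cpd 96 h, 37 C, 5% CO2; luciferase detection reagent; luminescence.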
Background: qHTS replaces the single test concentration by a dilution series.
In the case of `O=C1CCc2cc(S(=O)(=O)N3CCC(C(=O)NCc4ccccc4Cl)CC3)ccc2N1`, the Potency was 13.1 µM (active).

Take `O=C(c1ccc2c(c1)OCO2)N1CCN(C(=O)c2ccco2)CC1`: the “activity change, negative = inhibition” value is 29%. On the same count and under the same terms, with `CCOc1cc(C2C(C(=O)c3ccco3)=C(O)C(=O)N2Cc2ccccc2)ccc1O` (stereo not drawn) the figure was 10.9%; with `O=C(CCCN1C(=O)C2C3C=CC(C3)C2C1=O)N1CCN(c2ccccc2)CC1` (stereo not drawn), -1.15%; with `COc1ccccc1CNS(=O)(=O)c1c(C)[nH]c(C)c1C(=O)N1CCCCC1`, 12.7%. With `N/C(=N\OC(=O)N1c2ccccc2Sc2ccccc21)c1ccc(Br)cc1`, the Potency was 10.4 µM (active). Turning to `CCOC(=O)CNC(=O)N1c2ccccc2Sc2ccccc21`, the “activity change, negative = inhibition” value is 17.9%. With `Cc1ccn(CCC(=O)N2c3ccccc3CC2C)n1` (stereo not drawn), the “activity change, negative = inhibition” value is 8.75%. `C1=C(CCNc2ncnc3c2cnn3-c2ccccc2)CCCC1`: the Potency was 0.104 µM (active). On to `O=C(CSC1=Nc2ccccc2C2=NC(CC(=O)NCc3ccco3)C(=O)N12)NCc1ccco1` (stereo not drawn), for which the Potency was 1.85 µM (active). For the compound `Cc1ccccc1NC(=O)C1CCN(C(=O)NC2CCCCC2)CC1`, the “activity change, negative = inhibition” value is 14.1%.

In the case of `COc1ccc(/C=C(\NC(=O)c2ccccc2)C(=O)NCCN2CCOCC2)cc1OC`, the “activity change, negative = inhibition” value is 20.6%. As to `O=C(NC1Cc2ccccc2C1)c1cc(COc2cccc(C(F)(F)F)c2)on1`, the “activity change, negative = inhibition” value is -18.1%. For the compound `CCn1ccnc1CN(C)C(=O)c1ccc2nc(Cc3ccc(OC)cc3)oc2c1`, the “activity change, negative = inhibition” value is -22.5%. Consider `O=C(O)c1ccccc1C(=O)Nc1nc(-c2ccccc2)cs1`, for which the “activity change, negative = inhibition” value was 0.357%. As for `COc1ccc(C(=O)O)cc1S(=O)(=O)NCc1cccnc1`, the “activity change, negative = inhibition” value was -0.745%. Turning to `CCc1nnc(NC(=O)/C=C/c2ccc(C)o2)s1`, the Potency is 10.4 µM (active). Regarding `COc1ccc(-c2cc3ncccc3cn2)cc1`, the “activity change, negative = inhibition” value was 235%. Turning to `COc1ccc(CCNS(=O)(=O)c2cn(C)nc2C)cc1`, the “activity change, negative = inhibition” value is -3.77%. On the same count and under the same terms, with `O=C(C1CC(=O)N(c2ccc(F)cc2)C1)N1CCN(c2ccccc2)CC1` (stereo not drawn) the figure was 49.1%.

As for `CC1CCCC(NC(=O)c2cc(-c3ccncc3)nc3ccccc23)C1C` (stereo not drawn), the “activity change, negative = inhibition” value is -15.3%. Take `CC(C[N+](C)(C)C)OC(N)=O` (stereo not drawn): the Potency was 9.53 µM (active). On to `CC(C)C[C@@H](COc1ccccc1)N1CCN(CC(C)C)CCC1=O`, for which the Potency is 11.7 µM (active).

Turning to `Cc1cc(-n2nc(C)cc2C)n2ncc(-c3ccccc3)c2n1`, the “activity change, negative = inhibition” value was 0%.

With `CCC(CC)C(=O)Nc1c2c(nn1-c1ccc(C)cc1)CS(=O)(=O)C2`, the “activity change, negative = inhibition” value was -17.7%. In the case of `COc1ccc(-c2cc(-c3ccc(N)cc3)nc(N)c2C#N)cc1OC`, the “activity change, negative = inhibition” value was 5.39%. In the case of `COc1ccc(S(=O)(=O)Nc2cc(C)on2)cc1NC(C)=O`, the “activity change, negative = inhibition” value is 8.11%. As to `O=C(Cc1cccc2ccccc12)Nc1ccc2oc(-c3ccccc3)nc2c1`, the “activity change, negative = inhibition” value was -21.5%. As to `COc1cccc(N(CC(=O)NCc2ccccc2)C(=O)CCC(=O)Nc2nccs2)c1`, the “activity change, negative = inhibition” value was -3.46%. Turning to `CCN1CCN(C(=O)c2ccc(CN(c3ccc(C)c(C)c3)S(C)(=O)=O)cc2)CC1`, the Potency is 10.4 µM (active). Consider `COc1ccc(NC(=O)CN(C)C(=O)c2ccc(NC3CC3)c([N+](=O)[O-])c2)cc1`, for which the “activity change, negative = inhibition” value was -25.4%. As to `CCCCNc1nc2c(c(=O)[nH]c(=O)n2C)n1CCOc1ccccc1`, the “activity change, negative = inhibition” value was -22.4%. As to `COc1ccc(CCN2C(=O)C3CC=C(C)CC3C2=O)cc1OC` (stereo not drawn), the “activity change, negative = inhibition” value was 17.6%. As for `COC(=O)C(C)n1cnc2c(nnn2-c2cccc(Cl)c2)c1=O` (stereo not drawn), the “activity change, negative = inhibition” value is -9.8%. Regarding `COc1ccccc1C(=O)NNC(=O)CCN1C(=O)/C(=C\c2ccccc2)SC1=S`, the “activity change, negative = inhibition” value was -14.8%. For the compound `Cc1ccc(/C=N/NC(=S)Nc2cccc(S(=O)(=O)N(C)C)c2)o1`, the Potency is 6.57 µM (active). Turning to `CCC(=O)Nc1ccc2nn(-c3ccc(F)cc3)nc2c1`, the “activity change, negative = inhibition” value was 0%. Consider `Cc1ccc(Nc2nc(-c3sc(NC(=O)c4ccccc4)nc3C)cs2)cc1`, for which the Potency was 13.1 µM (active). Consider `O=C(O)c1ccc(F)c(S(=O)(=O)Nc2ccccc2)c1`, for which the “activity change, negative = inhibition” value was 24.9%. With `O=C(CN1CCN(Cc2ccccc2)CC1)NC(c1ccccc1)c1ccccc1`, the Potency is 14.7 µM (active).

Regarding `CCn1cc(C(=O)N2CCN(Cc3ccc4c(c3)OCO4)CC2)c2cc(OC)c(OC)cc2c1=O`, the “activity change, negative = inhibition” value was 15.9%. As for `COc1ccc(-n2ncc3c2CC(C)(C)CC3NC(=O)CCc2c(C)nn(C)c2C)cc1` (stereo not drawn), the Potency was 10.4 µM (active).

On to `Cc1ccc(CN2CC(C(=O)N3CCN(S(=O)(=O)c4ccccc4)CC3)CC2=O)cc1` (stereo not drawn), for which the “activity change, negative = inhibition” value was -5.27%. On to `O=C(O)CCCn1cc(NC(=O)COc2cccc(Cl)c2)cn1`, for which the Potency was 14.7 µM (active).

Take `CCN(C(=O)COC(=O)CCOc1cccc(C)c1)c1c(N)n(Cc2ccccc2)c(=O)[nH]c1=O`: the “activity change, negative = inhibition” value was 25.4%. For the compound `COCCNC(=O)NC(=O)COC(=O)C1(c2ccc(Cl)cc2)CC1`, the “activity change, negative = inhibition” value was 23.1%. With `Cc1cc(C(F)(F)F)nn1CC(=O)N1CCCC1`, the “activity change, negative = inhibition” value was 49.1%. Take `N#Cc1ccccc1NC(=O)c1ccc2c(c1)OCO2`: the “activity change, negative = inhibition” value was 26.6%.

`CCN(C(=O)c1cc([N+](=O)[O-])ccc1NCc1cccnc1)c1ccccc1`: the “activity change, negative = inhibition” value is 0.165%. Still for that read-out and setting: with `CC(C)[C@H](NC(=O)N1CC(=O)Nc2ccccc21)C(=O)N[C@@H](Cc1c[nH]c2ccccc12)C(=O)O` the figure was -23.4%. Take `O=C(Nc1ccc(S(=O)(=O)N2CCCC2)cc1Cl)C1=COCCO1`: the “activity change, negative = inhibition” value is 21.5%. Turning to `CCCc1ccc(OCCNC(=O)c2ccccc2Br)cc1`, the “activity change, negative = inhibition” value was -8.4%. The same measure, in the same setting: the result for `Cc1cccc(C)c1N1C(=O)CN(Cc2ccccc2)C1=S` reads 23%; that for `O=C(O)c1ccc(OCC2CCCO2)cc1` (stereo not drawn), -21.2%; that for `COc1cccc2c(=O)n(CC(=O)N3CCCCCC3)ccc12`, -12.4%. On to `Cc1cc(OCCN2CCCC2)cc(C(C)C)c1`, for which the Potency is 10.4 µM (active).

With `Cc1ccc2cc(C#N)c(NCCNC(=S)NCCCN3CCOCC3)nc2c1`, the “activity change, negative = inhibition” value is 31.8%.

In the case of `Cc1cccc(NC(=O)CCn2c(=O)oc3ccccc32)c1`, the “activity change, negative = inhibition” value is -2.59%.

`O=C(Nc1cccc(-c2cscn2)c1)C1CCN(Cc2ccsc2)CC1`: the “activity change, negative = inhibition” value was -16.1%. On the same count and under the same terms, with `CCOC(=O)CSc1nc2c(c(=O)n(C)c(=O)n2C)n1Cc1ccccc1F` the figure was 74%. On to `CC(=O)c1nn(-c2cccc(Br)c2)cc1C(=O)c1cccc2ccccc12`, for which the Potency is 6.57 µM (active). For the compound `Cn1nc(C(F)(F)F)cc1C(=O)O`, the “activity change, negative = inhibition” value was 36.7%. `O=C(CSc1nc2ccccc2[nH]1)c1cccs1`: the “activity change, negative = inhibition” value is 5.77%.

(Values after PubChem BioAssay AID504834 (National Center for Advancing Translational Sciences (NCATS), 2011).)
